# High-throughput results deposited in PubChem by National Center for Advancing Translational Sciences (NCATS).
# SMN2 splice up: increases expression of the SMN2 splice variant; HEK293 SMN2-luciferase splicing reporter, luminescence, 30-36 h; Potency, µM (highest dose often 46.1 µM), most hits filed as activators; 210,000 compounds, 2.8% hits; AID 1458; note: nearly all actives have a fitted effect of over 55% in size
#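 HEK293 cells carry an SMN2 minigene-luciferase reporter in which exon 7 inclusion puts luciferase in frame. Cells were seeded at 2000 cells/well, attached for 10-12 hours, then exposed to compounds for 30-36 hours at 37C before ONE-Glo luminescence.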
# Rab9 prom act: activates the Rab9 promoter; Huh7 Rab9 promoter-luciferase reporter, luminescence, 24 h; Potency, µM (highest dose often 9.22 µM), hits mostly activators; 320,000 compounds, 2.8% hits; AID 485297; note: nearly all actives have a fitted effect of over 60% in size
#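 Using Huh7 cells stably transfected with Rab9 promoter–luciferase, compounds were incubated 24 h at 37 °C, 5% CO2; luciferase luminescence was read 10 min after reagent addition.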
# ELG1 repair inh: inhibitors of ELG1-dependent DNA repair in HEK293T cells. 330,000 compounds, 2.3% hits. HEK293T ELG1-luciferase reporter, luminescence, 16 h; DNA damage induced by 5-fluorouridine. AID 504467. Potency, µM (series often up to 46.1 µM), hits mostly inhibitors; note: nearly all actives have a fitted effect of over 55% in size
#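 Luminescence from the luciferase reporter, measured 30 min after ONE-Glo reagent at room temperature, was the read-out. Beforehand, 2,000 cells per well were exposed for 16 hr at 37 °C to 5-fluorouridine together with compound or vehicle.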
# ELG1 genotox: inducers of genotoxicity in HEK293T ELG1-luciferase cells; HEK293T ELG1-luciferase reporter, luminescence, 16 h; Potency, µM (titrated, usually from 46 µM), usual class: activators; 330,000 compounds, 1.3% hits; note: nearly all actives have a fitted effect of over 60% in size
#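 After overnight (16 hr) compound treatment at 37 °C, ELG1-luciferase HEK293T cells were lysed with ONE-Glo; luminescence quantified 30 min later at room temperature.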
# FLuc counter: firefly luciferase modulation, counter-screen for miR-21 project | P08659 | purified FLuc, Km substrates, luminescence inhibition | Potency, µM (highest dose often 57.5 µM), most hits filed as inhibitors | 360,000 compounds, 6.9% hits; note: nearly all actives have a fitted effect of over 55% in size
# Target sequence (P08659 whole entry, looked up): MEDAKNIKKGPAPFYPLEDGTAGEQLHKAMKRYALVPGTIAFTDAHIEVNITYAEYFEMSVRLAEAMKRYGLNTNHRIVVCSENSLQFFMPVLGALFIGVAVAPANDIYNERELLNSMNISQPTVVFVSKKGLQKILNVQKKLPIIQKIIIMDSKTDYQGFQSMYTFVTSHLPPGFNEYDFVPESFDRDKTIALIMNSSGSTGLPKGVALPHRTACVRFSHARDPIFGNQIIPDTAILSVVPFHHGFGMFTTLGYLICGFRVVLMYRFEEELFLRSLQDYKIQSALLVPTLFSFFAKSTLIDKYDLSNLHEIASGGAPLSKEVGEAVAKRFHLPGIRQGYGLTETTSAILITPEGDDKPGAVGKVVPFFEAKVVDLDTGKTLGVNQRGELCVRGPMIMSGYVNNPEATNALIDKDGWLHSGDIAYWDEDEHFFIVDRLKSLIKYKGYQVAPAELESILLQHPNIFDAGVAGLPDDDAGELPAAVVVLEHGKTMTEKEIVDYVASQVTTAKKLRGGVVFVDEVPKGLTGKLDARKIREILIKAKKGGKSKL
#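 Purified P. pyralis luciferase, 10 nM final, with Km-level 10 uM D-luciferin and 10 uM ATP in 50 mM Tris acetate pH 7.5, 10 mM Mg acetate, 0.01% Tween-20, 0.05% BSA; 6-point qHTS titration about 60 µM downward; luminescence read.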
# NPC1 prom act: activators of NPC1 promoter | Potency, µM (highest dose often 9.22 µM), usual class: activators | AID 485313 | 320,000 compounds, 2.4% hits | Huh7 NPC1 promoter luciferase reporter, 24 h; note: nearly all actives have a fitted effect of over 60% in size
#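 Huh7 reporter cells (NPC1 promoter driving luciferase) are dosed with compound for 24 h at 37 °C, 5% CO2; luciferase detection reagent is then added and luminescence measured after 10 min at ambient temperature.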
# ELG1 FLuc counter: luciferase inhibition in cell-free luciferin readout for ELG1 hits | shares compounds with ELG1 repair inh | cell-free firefly luciferase luminescence counter-screen, ViewLux | Potency, µM (highest dose often 46.1 µM), usual class: inhibitors | 350 compounds, 3% hits | AID 624247
# ELG1 Luc conf: human ELG1 repair inhibition, luciferase-tagged ELG1 confirmation; shares compounds with ELG1 repair inh; HEK293T ELG1-luciferase levels, luminescence; cells co-treated with 5-fluorouridine; Potency, µM (top dose mostly 46.1 µM), actives largely listed as inhibitors; 670 compounds, 68% hits; note: nearly all actives have a fitted effect of over 55% in size
# ELG1-Luc MMS: MMS-stimulated human ELG1 repair inhibition, confirmed | shares compounds with ELG1 repair inh | HEK293T luciferase-tagged ELG1 level, MMS stimulated | Potency, µM (series often up to 46.1 µM), hits mostly inhibitors | 670 compounds, 53% hits; note: nearly all actives have a fitted effect of over 60% in size
# ELG1 5-FU: confirmation of ELG1 repair inhibitors: viability with 5FU. 670 tested, under 10 active. AID 624250. shares compounds with ELG1 repair inh. Potency, µM (series often up to 46.1 µM), most hits filed as cytotoxic. cell viability with 5-FU, ELG1-dependent repair;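 note: ELG1-luc HEK293T cells cotreated with 5-fluorouridine at 10 µM final; viability measured 16 h after compound addition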
# ELG1 MMS viab: confirmation of ELG1 repair inhibitors: viability with MMS; shares compounds with ELG1 repair inh; Potency, µM (highest dose often 46.1 µM), actives largely listed as cytotoxic; 670 compounds, 33% hits; Cell viability with MMS, ELG1-dependent DNA repair;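 note: ELG1-luc HEK293T cells co-treated with 10 µM MMS; viability read 16 h after compound addition; nearly all actives have a fitted effect of over 60% in size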
# ELG1 unstim viab: unstimulated viability counter-screen for ELG1 repair hits; 900 compounds, 8% hits; Potency, µM (top dose mostly 45.9 µM), hits mostly cytotoxic; shares compounds with ELG1 repair inh; cell viability counter-screen, unstimulated, luminescence;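 note: compound exposure lasted 16 hours before reading; nearly all actives have a fitted effect of over 55% in size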
# FLuc enzyme: counter-screen for ELG1 repair inhibitors: firefly luciferase inhibition | shares compounds with ELG1 repair inh | purified firefly luciferase, luminescence counter-screen | Potency, µM (titrated, usually from 57.5 µM), hits mostly inhibitors | 350 compounds, 10% hits | AID 624253
# A number is an active result; . = inactive; ? = inconclusive; / = no result shown; [ ] = remark or other dose. Most compounds without a hit are left out; they make up all but 9.4% or so of the library. Calls come from the whole dose curve; as a rule, active = well fitted curve in the direction sought with a large enough effect; inconclusive = small, poorly fitted or top-dose-only effect, or another doubt; inactive = no such curve, though single readings can be large; an effect the other way counts as inactive or inconclusive.
SMILES,SMN2 splice up,Rab9 prom act,ELG1 repair inh,ELG1 genotox,FLuc counter,NPC1 prom act,others
COc1cc2c(c(OC)c1OC)-c1ccc(O)c(=O)cc1C(NC(C)=O)CC2 (centres undefined),.,.,?,?,.,.,ELG1 FLuc counter=.;ELG1 unstim viab=.;FLuc enzyme=.
O=C(CSc1nnc(NC(=O)c2ccccc2F)s1)NCc1ccc(F)cc1,/,?,?,?,12µM,?,
Cc1ccc(NC(=O)c2snnc2C)cc1Cl,.,.,?,.,.,.,
C[C@H]1CCC[C@@H](O)CCC/C=C/c2cc(O)cc(O)c2C(=O)O1,.,.,2.8µM,.,.,.,ELG1 Luc conf=4µM;ELG1-Luc MMS=4µM;ELG1 5-FU=.;ELG1 MMS viab=?;ELG1 unstim viab=?
COc1ccc(/C(=N/OC(C)=O)c2nccc3cc(OC)c(OC)cc23)cc1OC,/,.,3.3µM,.,.,.,ELG1 Luc conf=?;ELG1-Luc MMS=.;ELG1 5-FU=?;ELG1 MMS viab=.;ELG1 unstim viab=.
O=C(N/N=C/c1c(O)n(C2CC2)c(=S)[nH]c1=O)c1ccccc1O,?,?,?,.,15µM,?,
CCC#N,.,/,/,/,/,/,
O=C1NC(=O)C(=Cc2ccc(-c3ccc(F)cc3O)o2)C(=O)N1,/,.,?,.,13µM,.,
CC(=O)Oc1c2c(c(CC=C(C)C)c3c1C(=O)C1=CC4CC5C(C)(C)OC(C/C=C(\C)C(=O)O)(C4=O)[C@]15O3)OC(C)(CCC=C(C)C)C=C2 (some centres undefined),.,/,/,/,/,/,
CCSCC[C@H](N)C(=O)O,.[9.22 µM],/,/,/,/,/,
C=C(C)C(=O)OCC1CO1 (centres undefined),.,/,/,/,/,/,
O=C(N/N=C/c1c(O)n(-c2ccccc2)c(=S)[nH]c1=O)c1ccccc1,/,.,?,.,?,.,
Cc1nn(C(C)(C)C)c(C)c1/C=N/OC(=O)Nc1ccc(Cl)c(Cl)c1,/,.,.,.,0.19µM,.,
CCCOC(=O)[C@@H]1[C@@H](C(=O)O)[C@H]2CC[C@@H]1O2,.[9.22 µM],/,/,/,/,/,
C[C@]12CC[C@@H]3[C@H](CCC4=CC(=O)CC[C@]43C)[C@]1(O)CC[C@@]2(O)C(=O)CO,.[9.22 µM],/,/,/,/,/,
C=CCn1c(O)c(C(C)=NCCC(c2ccccc2)c2ccccc2)c(=O)[nH]c1=O,.,.,7.3µM,.,.,.,
